Growth inhibition data for seven compounds are collected here from PubChem BioAssay (NCI).

Test [1] in a line: NCI Yeast Anticancer Drug Screen. Data for the rad50 strain (AID 155).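 Note: 0% = growth of vehicle-only cultures of the same strain.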 The conditions noted are these: S. cerevisiae rad50 strain growth inhibition, active compounds read high. The essentials:
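Yeast carrying a defined DNA repair defect were exposed to test compounds, and growth was compared with vehicle-treated controls to give percent inhibition.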

A short description of test [2]: NCI Yeast Anticancer Drug Screen. Data for the mec2-1 strain (AID 157). Particulars: S. cerevisiae mec2-1 strain, active compounds read high. The essentials: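 mec2-1 yeast strain, carrying an alteration in DNA damage repair or cell cycle control, was exposed to compounds; growth inhibition was measured relative to vehicle-treated controls.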
Test [3] is described as follows: NCI Yeast Anticancer Drug Screen. Data for the sgs1 mgt1 strain (AID 161).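 Note: 0% = growth of cultures given vehicle only.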 The conditions noted are these: S. cerevisiae sgs1 mgt1 strain, active compounds read high. The essentials: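 Yeast cells carrying a defined DNA-repair defect were exposed to test compounds. Growth inhibition was measured relative to vehicle-treated controls.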
A short description of test [4]: NCI Yeast Anticancer Drug Screen. Data for the cln2 rad14 strain (AID 165).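 Note: 0% = growth equal to vehicle treated cultures.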 The conditions noted are these: S. cerevisiae cln2 rad14 strain, active compounds read high. The gist of the method:
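Yeast carrying cln2 and rad14 alterations (cell cycle control and DNA damage repair) were exposed to compounds. Growth inhibition was measured against vehicle-treated controls.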

Test [5] is described as follows: NCI Yeast Anticancer Drug Screen. Data for the bub3 strain (AID 167). Particulars: S. cerevisiae bub3 mutant strain, active compounds read high. The gist of the method:
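Compounds were applied to a genetically altered yeast strain carrying a cell-cycle control defect. Growth inhibition was scored against vehicle-treated controls.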

Test [6] in a line: NCI Yeast Anticancer Drug Screen. Data for the mlh1 rad18 strain (AID 175). Particulars: S. cerevisiae mlh1 rad18 strain growth inhibition, active compounds read high. The gist of the method: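 Growth inhibition of the yeast strain was measured after compound exposure and expressed relative to vehicle-treated controls. The strain carries defined defects in DNA damage repair.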
[7] abbreviates: at 5.0 µM (retest, dose inferred, filed as 0.5).
The mark [8] stands for this setting: at 50.0 µM (retest, dose inferred, filed as 5.0).

The panel holds about 79,000 compounds, 15% with a hit somewhere; the sample as a whole holds those more often. Unmarked numbers belong to inactive results. The source made the active and inactive calls. Cut-off read from the data, not from the text of the source: active = growth inhibition above about 70%; inactive = the rest.

For the compound `O=S(=O)(OI(OI(OS(=O)(=O)C(F)(F)F)c1ccccc1)c1ccccc1)C(F)(F)F`, the growth inhibition in test [1] (setting [7]) is 58%; in test [1] (setting [8]), 97% (active); in test [1] (at 50.0 µM), 89.2% (active); in test [2] (setting [7]), 48%; in test [2] (setting [8]) it was 98% (active); in test [2] (at 50.0 µM), 91.5% (active). Moreover, the growth inhibition in test [3] (setting [7]) was 44%; in test [3] (setting [8]) it was 98% (active); in test [3] (at 50.0 µM), 91.7% (active); in test [4] (setting [7]) it was 27%; in test [4] (setting [8]) it was 92% (active); in test [4] (at 50.0 µM), 91.1% (active). The growth inhibition in test [5] (setting [7]) was 65%; in test [5] (setting [8]), 98% (active); in test [5] (at 50.0 µM) it was 91% (active); in test [6] (setting [7]), 75% (active); in test [6] (setting [8]), 97% (active); in test [6] (at 50.0 µM), 89.2% (active).
For the compound `CCN(CC)C(=S)n1c(=S)nc(N(CC)CC)sc1=S`, the growth inhibition was 57% in test [1] (setting [7]); 97% (active) in test [1] (setting [8]); 89.3% (active) in test [1] (at 50.0 µM); 42% in test [2] (setting [7]); 98% (active) in test [2] (setting [8]); 92.2% (active) in test [2] (at 50.0 µM). Also, the growth inhibition in test [3] (setting [7]) was 63%; in test [3] (setting [8]), 99% (active); in test [3] (at 50.0 µM), 92.5% (active); in test [4] (setting [7]), 39%; in test [4] (setting [8]), 86% (active); in test [4] (at 50.0 µM) it was 88.9% (active). Besides, the growth inhibition in test [5] (setting [7]) is 54%; in test [5] (setting [8]) it was 83% (active); in test [5] (at 50.0 µM), 91.2% (active); in test [6] (setting [7]) it was 75% (active); in test [6] (setting [8]), 98% (active); in test [6] (at 50.0 µM) it was 89.8% (active).
For `C=CCOc1ccc(C2(c3ccc(OCC=C)cc3)C(=O)Nc3ccccc32)cc1`, the growth inhibition in test [1] (setting [7]) is 1%; in test [1] (setting [8]) it was 90% (active); in test [1] (at 50.0 µM), 84.1% (active); in test [2] (setting [7]) it was -8%; in test [2] (setting [8]), 92% (active); in test [2] (at 50.0 µM), 86.8% (active). Also, the growth inhibition is 8% in test [3] (setting [7]); 90% (active) in test [3] (setting [8]); 89.2% (active) in test [3] (at 50.0 µM); 24% in test [4] (setting [7]); 91% (active) in test [4] (setting [8]); 86.5% (active) in test [4] (at 50.0 µM). The growth inhibition in test [5] (setting [7]) is 6%; in test [5] (setting [8]), 93% (active); in test [5] (at 50.0 µM) it was 87.9% (active); in test [6] (setting [7]), 5%; in test [6] (setting [8]), 88% (active); in test [6] (at 50.0 µM) it was 86.6% (active).
`CCOc1ccc(N=NS(=O)(=O)O)cc1`: the growth inhibition in test [1] (setting [7]) is -8%; in test [1] (setting [8]), 14%; in test [1] (at 50.0 µM), 61.1%; in test [2] (setting [7]), -11%; in test [2] (setting [8]) it was -23%; in test [2] (at 50.0 µM), -5.45%. For the same compound, the growth inhibition in test [3] (setting [7]) was -12%; in test [3] (setting [8]), -24%; in test [3] (at 50.0 µM) it was -6.5%; in test [4] (setting [7]), -29%; in test [4] (setting [8]), -88%; in test [4] (at 50.0 µM) it was 15%. Moreover, the growth inhibition is -7% in test [5] (setting [7]); -13% in test [5] (setting [8]); -23.1% in test [5] (at 50.0 µM); -2% in test [6] (setting [7]); -5% in test [6] (setting [8]); 9.4% in test [6] (at 50.0 µM).
For `CC(C)(C)c1ccc2c(c1)CNCCNCc1cc(C(C)(C)C)ccc1OCC1(CO2)COc2ccc(C(C)(C)C)cc2CNCCNCc2cc(C(C)(C)C)ccc2OC1`, the growth inhibition in test [1] (setting [7]) was 99% (active); in test [1] (setting [8]) it was 92% (active); in test [1] (at 50.0 µM) it was 89% (active); in test [2] (setting [7]), 99% (active); in test [2] (setting [8]), 94% (active); in test [2] (at 50.0 µM), 90% (active). The growth inhibition was 99% (active) in test [3] (setting [7]); 92% (active) in test [3] (setting [8]); 92.2% (active) in test [3] (at 50.0 µM); 99% (active) in test [4] (setting [7]); 92% (active) in test [4] (setting [8]); 89.5% (active) in test [4] (at 50.0 µM). The growth inhibition in test [5] (setting [7]) is 98% (active); in test [5] (setting [8]), 91% (active); in test [5] (at 50.0 µM) it was 89% (active); in test [6] (setting [7]), 98% (active); in test [6] (setting [8]), 92% (active); in test [6] (at 50.0 µM) it was 88.2% (active).
Turning to `O=[N+]([O-])c1ccccc1N=Nc1c(O)[nH]c2ccc(S(=O)(=O)O)cc12`, the growth inhibition in test [1] (setting [7]) is 73% (active); in test [1] (setting [8]), 96% (active); in test [1] (at 50.0 µM) it was 97.7% (active); in test [2] (setting [7]), 36%; in test [2] (setting [8]), 87% (active); in test [2] (at 50.0 µM), 97.8% (active). The growth inhibition in test [3] (setting [7]) is 68%; in test [3] (setting [8]), 93% (active); in test [3] (at 50.0 µM), 95.9% (active); in test [4] (setting [7]), 85% (active); in test [4] (setting [8]), 94% (active); in test [4] (at 50.0 µM), 95.6% (active). The growth inhibition in test [5] (setting [7]) is 87% (active); in test [5] (setting [8]), 97% (active); in test [5] (at 50.0 µM), 97.8% (active); in test [6] (setting [7]), 90% (active); in test [6] (setting [8]), 98% (active); in test [6] (at 50.0 µM), 98.4% (active).
`CC1OC(CC(=O)O)Cc2c1c(O)c1c(O)cc(-c3cc(=O)c4c(=O)c5c(c(=O)c=4c3=O)CC(CC(=O)O)OC5C)c(O)c1c2O` (stereo unspecified): the growth inhibition in test [1] (setting [7]) was -3%; in test [1] (setting [8]), 6%; in test [1] (at 50.0 µM) it was -7.4%; in test [2] (setting [7]) it was 3%; in test [2] (setting [8]) it was 2%; in test [2] (at 50.0 µM) it was 7.35%. The growth inhibition in test [3] (setting [7]) was -1%; in test [3] (setting [8]) it was 2%; in test [3] (at 50.0 µM), 54.4%; in test [4] (setting [7]), 1%; in test [4] (setting [8]), 29%; in test [4] (at 50.0 µM), -24.4%. The growth inhibition in test [5] (setting [7]) is 22%; in test [5] (setting [8]) it was 14%; in test [5] (at 50.0 µM), 11.3%; in test [6] (setting [7]), 0%; in test [6] (setting [8]), 2%; in test [6] (at 50.0 µM) it was 15.7%.
